Consider 9 compounds from PubChem BioAssay (NCI).

About 79,000 compounds went through this panel and 15% of them were active in at least one assay; those are over-represented in the sample as a whole. Unmarked numbers belong to inactive results. The source made the active and inactive calls. No stated cut-off is given here; in the data, active means growth inhibition above about 70%; inactive means the rest.

Assay [1] in a line: NCI Yeast Anticancer Drug Screen. Data for the rad50 strain (AID 155).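 Further: 0% = growth of vehicle-only cultures of the same strain.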 The note with it: S. cerevisiae rad50 strain growth inhibition, stronger effect = higher value. The method, boiled down:
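Relative growth inhibition (compound vs vehicle) was measured in yeast with a defined repair-gene alteration.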

A short description of assay [2]: NCI Yeast Anticancer Drug Screen. Data for the mec2-1 strain (AID 157). The note with it: S. cerevisiae mec2-1 strain, stronger effect = higher value. The method, boiled down: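 Growth inhibition is read against vehicle-treated controls after compound exposure of the mec2-1 yeast strain, which is defective in DNA damage repair or cell cycle control.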
The nature of assay [3]: NCI Yeast Anticancer Drug Screen. Data for the sgs1 mgt1 strain (AID 161).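 Further: 0% = growth of cultures given vehicle only.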 The conditions noted are these: S. cerevisiae sgs1 mgt1 strain, stronger effect = higher value. The method, boiled down: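 Percent growth inhibition was derived by comparing compound-exposed mutant yeast with vehicle-exposed cultures. The strain carries alterations in DNA damage repair.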
A short description of assay [4]: NCI Yeast Anticancer Drug Screen. Data for the cln2 rad14 strain (AID 165).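 Further: 0% = growth equal to vehicle treated cultures.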 The note with it: S. cerevisiae cln2 rad14 strain, stronger effect = higher value. In a few lines: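 Growth inhibition, relative to vehicle-treated controls, is the read-out. The test organism is a yeast strain with defined genetic alterations, cln2 rad14.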
Assay [5] in a line: NCI Yeast Anticancer Drug Screen. Data for the bub3 strain (AID 167). The conditions noted are these: S. cerevisiae bub3 mutant strain, stronger effect = higher value. In a few lines: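 Screening used yeast with an engineered genetic alteration affecting cell cycle control. Compound-exposed cultures were compared with vehicle cultures, and reduced growth was taken as inhibition.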
Assay [6] is described as follows: NCI Yeast Anticancer Drug Screen. Data for the mlh1 rad18 strain (AID 175). The conditions noted are these: S. cerevisiae mlh1 rad18 strain growth inhibition, stronger effect = higher value. In a few lines:
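Cells of a genetically altered yeast strain, deficient in DNA damage repair, were treated with compound. Their growth was then compared with that of vehicle-treated cultures to give inhibition.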

The mark [7] stands for this setting: at 5.0 µM (retest, dose inferred, filed as 0.5).
Setting [8] is: at 50.0 µM (retest, dose inferred, filed as 5.0).

`Clc1cccc(C2SCc3nc4ccccc4n32)c1Cl` (configuration not stated): the growth inhibition in assay [1] (setting [7]) is -2%; in assay [1] (setting [8]) it was 97% (active); in assay [1] (at 50.0 µM), 98.6% (active); in assay [2] (setting [7]) it was -3%; in assay [2] (setting [8]), 98% (active); in assay [2] (at 50.0 µM), 98.4% (active). The growth inhibition was 2% in assay [3] (setting [7]); 98% (active) in assay [3] (setting [8]); 97.5% (active) in assay [3] (at 50.0 µM); -17% in assay [4] (setting [7]); 97% (active) in assay [4] (setting [8]); 97.4% (active) in assay [4] (at 50.0 µM). Moreover, the growth inhibition in assay [5] (setting [7]) is 1%; in assay [5] (setting [8]) it was 98% (active); in assay [5] (at 50.0 µM), 98.5% (active); in assay [6] (setting [7]), -4%; in assay [6] (setting [8]), 98% (active); in assay [6] (at 50.0 µM) it was 97.1% (active).
For `CN(C)c1ccc(/C=C(\C#N)c2cccc(Cl)c2)cc1`, the growth inhibition in assay [1] (setting [7]) was 1%; in assay [1] (setting [8]) it was -8%; in assay [1] (at 50.0 µM), 16.7%; in assay [2] (setting [7]), -1%; in assay [2] (setting [8]), 1%; in assay [2] (at 50.0 µM) it was 18%. Moreover, the growth inhibition was 4% in assay [3] (setting [7]); 12% in assay [3] (setting [8]); 10.8% in assay [3] (at 50.0 µM); -3% in assay [4] (setting [7]); -25% in assay [4] (setting [8]); 69.4% in assay [4] (at 50.0 µM). In addition, the growth inhibition in assay [5] (setting [7]) is 5%; in assay [5] (setting [8]), 14%; in assay [5] (at 50.0 µM), 13.7%; in assay [6] (setting [7]), -3%; in assay [6] (setting [8]) it was -11%; in assay [6] (at 50.0 µM), -4.75%.
Consider `CC(C)c1ccc(C(C)C)c(O)c1O`, for which the growth inhibition in assay [1] (setting [7]) is 13%; in assay [1] (setting [8]) it was 72% (active); in assay [1] (at 50.0 µM), 82% (active); in assay [2] (setting [7]), 24%; in assay [2] (setting [8]) it was 73% (active); in assay [2] (at 50.0 µM), 87.3% (active). The growth inhibition in assay [3] (setting [7]) was 22%; in assay [3] (setting [8]) it was 79% (active); in assay [3] (at 50.0 µM), 88% (active); in assay [4] (setting [7]), 21%; in assay [4] (setting [8]) it was 63%; in assay [4] (at 50.0 µM), 53.2%. The growth inhibition was 7% in assay [5] (setting [7]); 67% in assay [5] (setting [8]); 87.2% (active) in assay [5] (at 50.0 µM); 7% in assay [6] (setting [7]); 94% (active) in assay [6] (setting [8]); 69.8% in assay [6] (at 50.0 µM).
Regarding `COc1cc2c(cc1OC)NCC1COc3c(ccc(OC)c3OC)C1=N2` (configuration not stated), the growth inhibition in assay [1] (setting [7]) was 12%; in assay [1] (setting [8]), 14%; in assay [1] (at 50.0 µM), -44.9%; in assay [2] (setting [7]) it was 14%; in assay [2] (setting [8]), 8%; in assay [2] (at 50.0 µM), -6.65%. The growth inhibition in assay [3] (setting [7]) is 15%; in assay [3] (setting [8]), 17%; in assay [3] (at 50.0 µM), -18.4%; in assay [4] (setting [7]), 19%; in assay [4] (setting [8]), 17%; in assay [4] (at 50.0 µM), 11.1%. For the same compound, the growth inhibition in assay [5] (setting [7]) was 17%; in assay [5] (setting [8]), 22%; in assay [5] (at 50.0 µM), 16%; in assay [6] (setting [7]), 12%; in assay [6] (setting [8]) it was 24%; in assay [6] (at 50.0 µM), -37.8%.
Take `Nc1ccc(-c2nc3ccccc3s2)cc1`: the growth inhibition in assay [1] (setting [7]) is 21%; in assay [1] (setting [8]) it was 96% (active); in assay [1] (at 50.0 µM), 89.8% (active); in assay [2] (setting [7]), 2%; in assay [2] (setting [8]), 100% (active); in assay [2] (at 50.0 µM) it was 91.8% (active). Besides, the growth inhibition in assay [3] (setting [7]) was -3%; in assay [3] (setting [8]) it was 99% (active); in assay [3] (at 50.0 µM), 88.4% (active); in assay [4] (setting [7]) it was 8%; in assay [4] (setting [8]) it was 85% (active); in assay [4] (at 50.0 µM), 87.6% (active). The growth inhibition is -2% in assay [5] (setting [7]); 99% (active) in assay [5] (setting [8]); 86.2% (active) in assay [5] (at 50.0 µM); 10% in assay [6] (setting [7]); 98% (active) in assay [6] (setting [8]); 84.6% (active) in assay [6] (at 50.0 µM).
With `COc1ccc2c(c1)Cc1ccccc1C2=O`, the growth inhibition in assay [1] (setting [7]) is 14%; in assay [1] (setting [8]), 34%; in assay [1] (at 50.0 µM), 15.8%; in assay [2] (setting [7]), 3%; in assay [2] (setting [8]) it was 8%; in assay [2] (at 50.0 µM), 4%. The growth inhibition in assay [3] (setting [7]) is 0%; in assay [3] (setting [8]) it was 1%; in assay [3] (at 50.0 µM) it was 6.75%; in assay [4] (setting [7]), 1%; in assay [4] (setting [8]), 3%; in assay [4] (at 50.0 µM), -0.35%. Moreover, the growth inhibition in assay [5] (setting [7]) is 75% (active); in assay [5] (setting [8]), 85% (active); in assay [5] (at 50.0 µM), 40.6%; in assay [6] (setting [7]), 2%; in assay [6] (setting [8]), 14%; in assay [6] (at 50.0 µM), 9.1%.
Take `C[C@H](CCC(=O)O)[C@H]1CC[C@H]2[C@@H]3CC[C@@H]4C[C@H](O)CC[C@]4(C)[C@H]3C[C@H](O)[C@]12C`: the growth inhibition is -14% in assay [1] (setting [7]); 95% (active) in assay [1] (setting [8]); 99.2% (active) in assay [1] (at 50.0 µM); 1% in assay [2] (setting [7]); 98% (active) in assay [2] (setting [8]); 98.8% (active) in assay [2] (at 50.0 µM). The growth inhibition in assay [3] (setting [7]) is -1%; in assay [3] (setting [8]) it was 97% (active); in assay [3] (at 50.0 µM), 99.3% (active); in assay [4] (setting [7]), -34%; in assay [4] (setting [8]) it was 98% (active); in assay [4] (at 50.0 µM), 99.3% (active). Moreover, the growth inhibition in assay [5] (setting [7]) was -16%; in assay [5] (setting [8]), 99% (active); in assay [5] (at 50.0 µM), 98.8% (active); in assay [6] (setting [7]) it was -11%; in assay [6] (setting [8]), 98% (active); in assay [6] (at 50.0 µM), 99% (active).
With `Clc1ccc(CN2COc3c(cc(Cl)c4cccnc34)C2)cc1Cl`, the growth inhibition was 43% in assay [1] (setting [7]); 97% (active) in assay [1] (setting [8]); 95.4% (active) in assay [1] (at 50.0 µM); -12% in assay [2] (setting [7]); 97% (active) in assay [2] (setting [8]); 97.5% (active) in assay [2] (at 50.0 µM). Further, the growth inhibition was 10% in assay [3] (setting [7]); 98% (active) in assay [3] (setting [8]); 70.6% (active) in assay [3] (at 50.0 µM); -11% in assay [4] (setting [7]); 97% (active) in assay [4] (setting [8]); 44.4% in assay [4] (at 50.0 µM). In addition, the growth inhibition was 3% in assay [5] (setting [7]); 97% (active) in assay [5] (setting [8]); -4.9% in assay [5] (at 50.0 µM); 13% in assay [6] (setting [7]); 96% (active) in assay [6] (setting [8]); 47.9% in assay [6] (at 50.0 µM).
Consider `C=CCNC(=S)N/N=C(/c1ccccn1)C(C)C`, for which the growth inhibition in assay [1] (setting [7]) was 1%; in assay [1] (setting [8]) it was 40%; in assay [1] (at 50.0 µM), 89.8% (active); in assay [2] (setting [7]), -1%; in assay [2] (setting [8]), 36%; in assay [2] (at 50.0 µM), 98.5% (active). Moreover, the growth inhibition in assay [3] (setting [7]) is -2%; in assay [3] (setting [8]), 80% (active); in assay [3] (at 50.0 µM), 96.9% (active); in assay [4] (setting [7]), -4%; in assay [4] (setting [8]), 28%; in assay [4] (at 50.0 µM), 91.3% (active). For the same compound, the growth inhibition was -2% in assay [5] (setting [7]); 41% in assay [5] (setting [8]); 96.3% (active) in assay [5] (at 50.0 µM); -2% in assay [6] (setting [7]); 69% in assay [6] (setting [8]); 96% (active) in assay [6] (at 50.0 µM).
